From PubChem BioAssay AID1240 (Sanford-Burnham Center for Chemical Genomics, 2008)
Out of some 50,000 compounds screened, about 800 (1.6%) showed an effect of 50% or more. This is one part of a sample in which strong results are shown more often than they occur.

target: Bcl-2-like protein 10 (Homo sapiens) (UniProt Q9HD36); test: Phenotype converters, Bcl-B/TR3 peptide binding displacement, primary biochemical FP (AID 1240); conditions: GST-Bcl-B / FITC-TR3 peptide fluorescence polarization; stronger effect = higher value; compound at 3.75 mg/L;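 note: 0% = Bcl-B with tracer peptide and DMSO and 100% = tracer peptide lacking Bcl-B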
Sequence (Q9HD36 whole entry, looked up): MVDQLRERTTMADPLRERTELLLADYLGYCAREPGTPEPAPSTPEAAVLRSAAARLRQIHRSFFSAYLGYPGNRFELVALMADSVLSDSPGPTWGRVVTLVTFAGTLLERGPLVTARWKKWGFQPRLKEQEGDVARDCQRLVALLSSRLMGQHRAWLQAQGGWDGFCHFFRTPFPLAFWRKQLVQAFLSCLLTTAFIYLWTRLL

| Structure (SMILES) | displacement [%] |
| --- | --- |
| C=CCOC(=O)C1=C(C)NC(=S)NC1c1ccccc1OCC (stereo unspecified) | 2.1 |
| Cc1ccc(N(CC(=O)N(Cc2ccccc2)Cc2ccccc2)S(C)(=O)=O)cc1 | -7.5 |
| O=C1S/C(=C\c2ccc(Br)o2)C(=O)N1c1ccc(Cl)cc1 | 88.9 |
| N#C/C(=N\Nc1ccccc1F)c1nc(-c2ccccc2)cs1 | 7.2 |
| Cc1ccc(C(=O)Nn2c(O)c(C3=c4ccccc4=NC3=O)sc2=S)cc1 | -18.6 |
| COc1cc(/C=C2\C=C(c3ccc(Br)cc3)OC2=O)c([N+](=O)[O-])cc1OC | 55 |
| COc1ccc(NC(=O)c2cnccn2)cc1 | 105 |
| Cc1ccc2nc(-c3ccc(NC(=O)c4ccccc4-c4ccccc4C(=O)O)cc3)sc2c1 | 7.9 |
| CC(C)C1=NN2C(=N)/C(=C/c3ccc(-c4cccc([N+](=O)[O-])c4)o3)C(=O)N=C2S1 | 173 |
| O=C1NC(=O)N(c2ccccc2)C(=O)/C1=C\c1ccc(-c2ccc([N+](=O)[O-])cc2Br)o1 | -14.8 |
| CCCSc1nnc2n(-c3ccc(OC)cc3)c(=O)c3c4c(sc3n12)CCCC4 | 34.9 |
| COc1ccc(C2/C(=C(\O)c3ccc(C)cc3)C(=O)C(=O)N2c2nncs2)cc1 (stereo unspecified) | 13.6 |
| COC(=O)c1c(NC(=O)c2ccco2)sc2c1CCC2 | 91.1 |
| CCC(c1ccccc1)c1nnc(NC(=O)Nc2cccc(Cl)c2)s1 (stereo unspecified) | -0.8 |
| O=C1/C(=C/c2ccc(I)o2)SC(=S)N1c1cccc(C(F)(F)F)c1 | 55.7 |
| CC(=O)N1CCN(c2ccc(C(=O)c3ccccc3)cc2F)CC1 | 0.4 |
| COc1ccccc1CC(=O)Nc1cc(C)ccn1 | 12.9 |
| O=C(NCc1ccccn1)C(=O)N/N=C/c1ccccc1C(F)(F)F | -19.3 |
| CN1C(N)=NC(=O)C12COC(c1cccnc1)OC2 (stereo unspecified) | 7.8 |
| COc1ccccc1NC(=O)C1=C(C)NC(=O)NC1c1cccc([N+](=O)[O-])c1 (stereo unspecified) | -7.1 |
| O=C1/C(=C/c2ccc(-c3ccccc3[N+](=O)[O-])o2)SC(=S)N1c1cccc(Cl)c1 | 73.5 |
| N#C/C(=C(/O)C(c1ccccc1)c1ccccc1)c1nc2ccccc2s1 | -3.6 |
| CCOC(=O)C1=C(C)N=c2s/c(=C\c3ccc4c(c3)OCO4)c(=O)n2C1c1ccc2c(c1)OCO2 (stereo unspecified) | 3.5 |
| O=C(CN1C(=O)/C(=C/c2cccc(Br)c2)SC1=S)Nc1cccnc1 | 9.6 |
| O=C(Nc1ccccc1Br)C1CC(=O)N(c2ccccc2)C1 (stereo unspecified) | 77.5 |
| COc1ccc(/C(N)=N/OC(=O)c2ccc(C)c([N+](=O)[O-])c2)cc1 | -1.8 |

| Structure (SMILES) | displacement [%] |
| --- | --- |
| O=C(NNC(=O)c1cccc(Cl)c1)c1cccc(F)c1 | -4.7 |
| O=[N+]([O-])c1ccc(-c2ccc(/C=C/c3ccc4ccccc4n3)o2)cc1 | 14.8 |
| COc1ccc(C(C)N(C)CCC(c2ccccc2)c2ccccc2)cc1OC (stereo unspecified) | 5.7 |
| Cc1c(-c2ccc(Cl)cc2)nc2ccccc2c1C(=O)Nc1ccc(F)cc1F | -9.1 |
| O=C(O)CCCN1C(=O)C(=O)/C(=C(\O)c2ccc(Cl)cc2)C1c1ccc(F)cc1 (stereo unspecified) | -0.6 |
| C#CCOc1c(Br)cc(/C=C2\C(=O)NC(=O)N(c3ccc(Cl)cc3)C2=O)cc1OC | -0.6 |
| N/C(Cc1cccc2ccccc12)=N\OC(=O)c1ccc(F)cc1 | 31.7 |
| O=C(O)CCCCCN1C(=O)C(O)=C(C(=O)/C=C/c2ccccc2)C1c1ccccc1F (stereo unspecified) | 1.5 |
| CCC1=NN2C(=N)/C(=C/c3ccc(-c4ccc([N+](=O)[O-])cc4C)o3)C(=O)N=C2S1 | 14 |
| Cc1cc2nc(-c3cc(NC(=O)COc4ccc([N+](=O)[O-])cc4)ccc3O)oc2cc1C | 0.2 |
| N#CC(C#N)=Cc1ccc(-c2ccc(Cl)c(C(=O)O)c2)o1 | 0.6 |
| Cc1cc(C)nc(SCC(=O)NN=C2CCCCCC2)n1 | 3.9 |
| O=C(Nc1cccc(C(F)(F)F)c1)c1nn2c(c1Br)NC(c1cccs1)CC2C(F)(F)F (stereo unspecified) | 4.5 |
| CCOC(=O)C1=C(C)N=c2s/c(=C\c3c[nH]c4ccccc34)c(=O)n2C1c1cccc(OC)c1 (stereo unspecified) | 32.8 |
| O=C1C2ON(c3ccccc3)C(c3ccccc3)C2C(=O)N1Cc1ccccc1 (stereo unspecified) | 5.9 |
| Cc1ccc(S(=O)(=O)N/N=C/c2ccc(-c3ccc([N+](=O)[O-])cc3Br)o2)cc1 | 2.5 |
| CCOc1cc(/C=C2\Sc3ccccc3C2=O)ccc1OC | 0.2 |
| CCOc1cc(C=C2C(=O)NC(=O)NC2=O)ccc1OCc1cccc2ccccc12 | 58.6 |
| O/N=C/c1cn(-c2ccccc2)nc1-c1ccc(Cl)cc1 | -3.8 |
| Cc1cc(C)c2oc(-c3ccc(NC(=O)COc4ccccc4[N+](=O)[O-])cc3)nc2c1 | 89.3 |
| CSc1ccccc1NC(=O)CSc1nc2ccccc2o1 | 18.9 |
| Cc1ccccc1OCCn1cc(C=C2C(=O)NC(=S)NC2=O)c2ccccc21 | 6.1 |
| O=C(/C=C/c1ccc(-c2cccc(C(F)(F)F)c2)o1)c1ccc(F)cc1 | -28.8 |
| O=C(/C=C/c1ccc(F)cc1)NC(=S)NCc1ccco1 | 18.2 |
| O=C(Cc1ccc(Br)cc1)N1CCN(c2ccccc2)CC1 | 9.8 |
| Cc1cc(Cl)ccc1OCC(=O)Nc1nc2ccc(Cl)cc2s1 | -7.8 |

| Structure (SMILES) | displacement [%] |
| --- | --- |
| O=C(NCC1CCCO1)/C(=C/c1ccc(-c2ccccc2Cl)o1)NC(=O)c1ccccc1 (stereo unspecified) | 19.7 |
| O=C(NCCO)/C(=C/c1cccc([N+](=O)[O-])c1)NC(=O)c1cccs1 | 0 |
| COc1ccccc1-n1c(SCC(=O)c2ccccc2)nc2ccccc2c1=O | -4.7 |
| CCOc1cccc(C(=O)Nc2cc(-c3nc4cc(C)cc(C)c4o3)ccc2C)c1 | 9.5 |
| COc1ccccc1C(=O)N1CCN(c2nc3ccc([N+](=O)[O-])cc3s2)CC1 | -14 |
| COc1ccc(-c2cc(-c3ccc(Br)cc3)nc(N)c2C#N)cc1 | 70.6 |
| O=C(CSc1nc2ccccc2s1)Nc1ccccc1 | 7.4 |
| COc1ccc(-c2nn(-c3ccccc3)cc2/C=c2\sc3nc(-c4ccc(C)cc4)nn3c2=O)cc1 | 8.3 |
| CC(C)C(=O)Nc1cc(C(F)(F)F)cc(C(F)(F)F)c1 | -2.9 |
| CCC(=O)/C(C)=C(\NC(=O)c1ccccc1)c1ccccc1 | -4.8 |
| O=C1NC(=O)C(=Cc2ccc(-c3cccc(Br)c3)o2)C(=O)N1 | 81.1 |
| Cc1cc(NCCCCO)n2c(nc3ccccc32)c1C#N | 25.9 |
| O=C(COc1ccc(Cl)cc1)Nc1ccc2oc(-c3ccccc3)nc2c1 | -6.4 |
| Cc1ccc(-c2nc(-c3cc4cc([N+](=O)[O-])cc(Br)c4oc3=O)cs2)c(C)c1 | 95.2 |
| COc1cccc2cc(-c3nc(-c4ccc(Cl)cc4Cl)cs3)c(=O)oc12 | -11.5 |
| CCOC(=O)c1c(NC(=O)C(C)N2C(=O)c3ccccc3C2=O)sc2c1CCC(C)C2 (stereo unspecified) | 2.5 |
| C=CCOc1ccc(/C=C2/C(=O)NN(c3ccc(C)c(Cl)c3)C2=O)cc1OC | 15.5 |
| CCOC(=O)C1=C(O)/C(=C/c2cccnc2)SC1=Nc1ccc([N+](=O)[O-])cc1 | 55.2 |
| Cc1onc(-c2c(Cl)cccc2Cl)c1C(=O)N1CCN(Cc2ccccc2)CC1 | 0.2 |
| COc1ccccc1/C=C1\C=C(c2ccc(Cl)cc2)OC1=O | 9.6 |
| N#C/C(=C\c1ccc(-c2ccccc2)o1)C(=O)Nc1ccc(C#N)cc1 | 168 |
| Cc1cc(C)cc(N2C(=O)NC(=O)/C(=C\c3ccc(Cl)cc3)C2=O)c1 | 16.4 |
| COC(=O)C1=C(C)N(c2ccc(C)c(C)c2)/C(=C/c2ccc(OC)cc2)C1=O | 14.1 |
| CN(C)c1ccc(/C=C/C(=O)c2ccc3c(c2)OCCO3)cc1 | -18.8 |
